The whole screen tested about 310,000 compounds, of which about 2,200 (0.71%) showed an effect of 50% or more. Effects have a minus sign here. Many of the other results were omitted from the sample, so strong results are more common in it than they were.
molecular target: human ether-à-go-go-related gene (hERG) potassium channel (human, UniProt Q12809); assay: primary screen, population patch clamp on CHO cells stably expressing hERG; higher = less effect of the substance
Sequence (Q12809 whole entry, looked up): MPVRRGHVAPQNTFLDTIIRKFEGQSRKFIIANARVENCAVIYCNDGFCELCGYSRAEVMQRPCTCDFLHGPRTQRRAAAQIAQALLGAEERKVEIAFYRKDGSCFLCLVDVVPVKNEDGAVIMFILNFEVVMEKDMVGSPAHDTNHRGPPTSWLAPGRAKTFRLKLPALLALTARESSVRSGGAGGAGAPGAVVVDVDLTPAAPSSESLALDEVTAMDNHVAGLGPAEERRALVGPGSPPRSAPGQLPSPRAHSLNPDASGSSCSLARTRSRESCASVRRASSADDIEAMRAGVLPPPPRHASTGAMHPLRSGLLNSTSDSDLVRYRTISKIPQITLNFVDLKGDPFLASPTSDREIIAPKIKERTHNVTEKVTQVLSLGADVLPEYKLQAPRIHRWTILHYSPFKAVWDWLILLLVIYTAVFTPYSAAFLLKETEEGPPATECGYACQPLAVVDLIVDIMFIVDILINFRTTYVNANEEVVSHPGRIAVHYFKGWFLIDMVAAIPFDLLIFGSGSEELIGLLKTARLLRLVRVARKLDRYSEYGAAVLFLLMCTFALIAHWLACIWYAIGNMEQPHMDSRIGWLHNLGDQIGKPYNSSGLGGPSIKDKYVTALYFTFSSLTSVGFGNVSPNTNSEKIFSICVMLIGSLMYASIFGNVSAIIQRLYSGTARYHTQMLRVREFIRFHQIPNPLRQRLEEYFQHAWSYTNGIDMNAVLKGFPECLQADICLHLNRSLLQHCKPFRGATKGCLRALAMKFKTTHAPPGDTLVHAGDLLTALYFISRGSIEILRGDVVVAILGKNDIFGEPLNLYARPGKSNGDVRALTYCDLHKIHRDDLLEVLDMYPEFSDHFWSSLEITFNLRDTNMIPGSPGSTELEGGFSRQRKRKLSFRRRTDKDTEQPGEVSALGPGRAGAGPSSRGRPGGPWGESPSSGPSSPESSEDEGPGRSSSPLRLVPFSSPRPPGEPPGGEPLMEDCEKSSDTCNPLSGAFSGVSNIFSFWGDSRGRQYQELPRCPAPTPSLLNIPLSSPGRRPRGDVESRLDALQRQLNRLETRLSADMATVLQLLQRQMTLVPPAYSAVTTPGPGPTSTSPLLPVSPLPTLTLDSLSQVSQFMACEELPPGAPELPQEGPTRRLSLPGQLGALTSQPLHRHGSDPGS

Compared with `COc1ccc(CN2CCC(CO)(Cc3ccccc3C(F)(F)F)CC2)c(F)c1`, `COc1ccc(F)c(CN2CCC(CO)(Cc3cccc(C(F)(F)F)c3)CC2)c1` is higher in “hERG current change (%, negative = inhibition) at 1uM” value: -53% for the first, -1.43% for the second.

Compared with `COC(=O)c1ccc(CN2CCC(CO)(Cc3ccc(OC)cc3)CC2)cc1`, `COc1ccc(CC2(CO)CCN(Cc3ccc(OC(F)(F)F)cc3)CC2)cc1` is lower in “hERG current change (%, negative = inhibition) at 1uM” value: -35.1% for the first, -57.5% for the second.

First: COc1ccc(CC2(CO)CCN(Cc3cccn3-c3ccccn3)CC2)cc1
Second: COc1cccc(CC2(CO)CCN(Cc3cccn3-c3cccnc3)CC2)c1
The “hERG current change (%, negative = inhibition) at 1uM” value of the first is lower: -84.2% for the first, -6.04% for the second.

Compared with `COc1ccc(CC2(CO)CCN(Cc3cccc(OC)c3OC)CC2)cc1`, `COc1ccc(CC2(CO)CCN(Cc3cccc4nccnc34)CC2)cc1` is lower in “hERG current change (%, negative = inhibition) at 1uM” value: -17.3% for the first, -53% for the second.

First: OCC1(Cc2cccc(F)c2)CCN(Cc2cccc3nccnc23)CC1
Second: OCC1(Cc2ccccc2C(F)(F)F)CCN(Cc2ccccc2)CC1
The “hERG current change (%, negative = inhibition) at 1uM” value of the first is lower: -19.8% for the first, 3.01% for the second.

Going from `COc1ccc(CC2(CO)CCN(Cc3cccnc3)CC2)cc1` to `COc1ccc(CC2(CO)CCN(Cc3ccncc3)CC2)cc1`, the “hERG current change (%, negative = inhibition) at 1uM” value rises from 1.4% to 7.36%.

First: Cc1ccc(-c2nc(CS(=O)CC(=O)N3CCC4(CC3)OCCO4)c(C)o2)cc1 (stereo not drawn)
Second: COc1ccc(-c2nc(CN3CCN(Cc4ccccc4)CC3)c(C)o2)cc1
The “hERG current change (%, negative = inhibition) at 1uM” value of the first is lower: -3.05% for the first, 4.17% for the second.

First: Cc1ccc(N2CCN(C(=S)Nc3ccc(Cl)cc3)CC2)cc1
Second: CCC(=O)N1CCN(c2ccccc2NC(=O)Cc2ccc(Cl)cc2)CC1
The “hERG current change (%, negative = inhibition) at 1uM” value of the first is higher: 13.4% for the first, -41.5% for the second.

Compared with `CCN(CCCNC(=O)Cn1ncc2c([nH]c3ccccc32)c1=O)Cc1ccccc1`, `CC/C(=N/Nc1ccccc1)c1cnnc(-c2ccccc2)n1` is higher in “hERG current change (%, negative = inhibition) at 1uM” value: -2.84% for the first, 0.406% for the second.

First: Nc1c(C(=O)c2ccccc2)sc2snc(SCC(=O)c3ccccc3)c12
Second: Cc1sc(NC(=O)CCl)c(C(=O)c2ccccc2)c1C
The “hERG current change (%, negative = inhibition) at 1uM” value of the first is lower: 14.8% for the first, 15.1% for the second.

Going from `COc1cc(/C=C/C(=O)OCC(=O)N2CCCc3ccccc32)ccc1OCC#N` to `CC(=O)c1ccc(N2CCN(c3ccccc3O)CC2)c([N+](=O)[O-])c1`, the “hERG current change (%, negative = inhibition) at 1uM” value falls from 14.6% to 12.9%.

Compared with `Nc1cccc(Oc2ccc([N+](=O)[O-])cc2)c1`, `Cl.Nc1ccc(-c2nc3c(ccc4ccccc43)[nH]2)cc1` is higher in “hERG current change (%, negative = inhibition) at 1uM” value: 7.1% for the first, 16.3% for the second.

First: Cc1nc(-c2cnn(-c3ccccc3)c2)c2cc(C)oc2n1
Second: S=c1[nH]nc(-c2cc(-c3ccco3)[nH]n2)n1-c1ccccc1
The “hERG current change (%, negative = inhibition) at 1uM” value of the first is higher: 10.3% for the first, 3.15% for the second.

First: Cc1nn(-c2ccccn2)c2c1-c1nc(N3CCOCC3)ncc1CC2
Second: Cc1oc(-c2cccc(F)c2)nc1CN1CCCCC1CCc1ccccn1 (stereo not drawn)
The “hERG current change (%, negative = inhibition) at 1uM” value of the first is higher: 8.1% for the first, -89.5% for the second.

Going from `CC[C@H]1CN(C)C[C@@]2(C(=O)OC)Cc3c([nH]c4ccccc34)C(=O)C[C@@H]12` to `CC[C@H]1CN(C)CCc2c([nH]c3ccccc23)C(=O)C[C@@H]1/C(=C\OC)C(=O)OC`, the “hERG current change (%, negative = inhibition) at 1uM” value falls from 10.5% to -53.3%.

Going from `CC[C@@H]1CN(C)[C@H]2Cc3c([nH]c4ccccc34)C(=O)C[C@@H]1[C@@H]2C(=O)OC` to `COC(=O)C1=C(C)N(C)C(=O)NC1c1c(O)ccc2ccccc12` (stereo not drawn), the “hERG current change (%, negative = inhibition) at 1uM” value falls from 11.8% to 6.78%.

Compared with `Cl.O.Oc1ccc2c3c1O[C@H]1c4[nH]c5ccccc5c4C[C@@]4(O)C(C2)N(CC2CC2)CC[C@]314`, `Cl.Oc1ccc2c3c1O[C@H]1c4[nH]c5ccccc5c4C[C@@]4(O)[C@@H](C2)N(CC2CC2)CC[C@]314` is lower in “hERG current change (%, negative = inhibition) at 1uM” value: -16.4% for the first, -29.7% for the second.

First: CS(=O)(=O)O.O.Oc1ccc2c3c1O[C@H]1c4oc5ccccc5c4C[C@@]4(O)[C@@H](C2)N(CC2CC2)CC[C@]314
Second: N#Cc1ccccc1S(=O)(=O)N1CCN(CC(=O)Nc2ccccc2C(=O)NC2CC2)CC1
The “hERG current change (%, negative = inhibition) at 1uM” value of the first is lower: -68.1% for the first, -25.4% for the second.

First: Cc1ccc(S(=O)(=O)Nc2nc(C)c(C(=O)N/N=C/c3ccccc3)s2)cc1
Second: COc1ccc(Nc2nnc(C)c3ccccc23)cc1C(N)=O
The “hERG current change (%, negative = inhibition) at 1uM” value of the first is lower: 11% for the first, 16.1% for the second.

Compared with `COc1ccc(-c2nc(CN3CCCCC3CCc3ccccn3)c(C)o2)cc1` (stereo not drawn), `CCOc1ccc(-c2nc(CN3CCCCC3CCn3cccn3)c(C)o2)cc1` (stereo not drawn) is higher in “hERG current change (%, negative = inhibition) at 1uM” value: -79.4% for the first, -24.9% for the second.

First: Fc1cccc(Cc2noc(CN3CCCCC3CCc3ccccn3)n2)c1 (stereo not drawn)
Second: c1ccc(CCC2CCCCN2Cc2cn[nH]c2-c2cc3ccccc3o2)nc1 (stereo not drawn)
The “hERG current change (%, negative = inhibition) at 1uM” value of the first is higher: 13.2% for the first, -67% for the second.

Going from `c1ccc2oc(-c3[nH]ncc3CN3CCSCC3)cc2c1` to `O=C(c1ccccn1)C1CCCN(Cc2cn[nH]c2-c2cc3ccccc3o2)C1` (stereo not drawn), the “hERG current change (%, negative = inhibition) at 1uM” value falls from 9.72% to -23.5%.

First: Cc1oc(-c2cccc(F)c2)nc1CN1CCCCC1CCn1cccn1 (stereo not drawn)
Second: OCCCn1c(C2CCCN2c2nc(-c3ccc(F)cc3)cs2)nc2cc(C(F)(F)F)ccc21 (stereo not drawn)
The “hERG current change (%, negative = inhibition) at 1uM” value of the first is lower: -40.1% for the first, 2.52% for the second.

Going from `COc1ccc(S(=O)(=O)N(C)C)cc1NC(=O)CCCSc1ccccc1` to `COc1ccc(C2C(C(=O)NCc3ccccc3)=C(C)Nc3ncnn32)cc1OC` (stereo not drawn), the “hERG current change (%, negative = inhibition) at 1uM” value rises from -5.8% to 13.9%.

Compared with `CC(C)(C)c1ccc(OC(=O)c2ccc(-n3cncn3)nc2)cc1`, `Cc1ccc(OCC(=O)NNC(=O)CSc2nnc(-c3ccc(C)cc3)n2C)cc1` is lower in “hERG current change (%, negative = inhibition) at 1uM” value: 10.9% for the first, 7.24% for the second.

First: CCOC(=O)c1ccc(NS(=O)(=O)c2ccc3oc(=O)[nH]c3c2)cc1
Second: CC(=O)c1ccc(S(=O)(=O)N2CCN(CC(=O)Nc3ccccc3C(=O)NC3CC3)CC2)cc1
The “hERG current change (%, negative = inhibition) at 1uM” value of the first is higher: 7.04% for the first, -43.4% for the second.

Compared with `O=C(NCCN1CCOCC1)c1cc2cc(Br)ccc2oc1=O`, `O=C(CSc1nc2[nH]c(=O)cc(O)c2s1)Nc1cccc(Br)c1` is higher in “hERG current change (%, negative = inhibition) at 1uM” value: 0.63% for the first, 18.8% for the second.

First: CN1C(C(=O)NCc2ccc(OC(F)(F)F)cc2)CC2Cn3c(nc4cc5ccccc5cc43)C21 (stereo not drawn)
Second: CN1C(C(=O)NCc2ccc(OC(F)(F)F)cc2)CC2Cn3c(nc4ccccc43)C21 (stereo not drawn)
The “hERG current change (%, negative = inhibition) at 1uM” value of the first is higher: -14.7% for the first, -74.9% for the second.

Going from `O=C(NCc1ccc(OC(F)(F)F)cc1)C1CC2Cn3c(nc4ccccc43)C2N1c1ccccc1` (stereo not drawn) to `Cc1ccc(Cn2c(C3CCCN3c3nc(C)cs3)nc3cc(C(F)(F)F)ccc32)cc1` (stereo not drawn), the “hERG current change (%, negative = inhibition) at 1uM” value rises from -15.8% to 8.04%.

Going from `CC(=O)Nc1ccc(S(=O)(=O)N2CCN(C34CC5CC(CC(C5)C3)C4)CC2)cc1` to `N#Cc1ccc(S(=O)(=O)N2CCN(CC(=O)Nc3ccccc3C(=O)NC3CC3)CC2)cc1`, the “hERG current change (%, negative = inhibition) at 1uM” value falls from 3.31% to -67.3%.

First: O=C(CN1CCN(S(=O)(=O)c2ccccc2)CC1)Nc1ccccc1C(=O)NC1CC1
Second: O=C(CN1CCc2ccccc2C1)Nc1ccccc1C(=O)NC1CC1
The “hERG current change (%, negative = inhibition) at 1uM” value of the first is lower: 1.22% for the first, 3.95% for the second.

Compared with `N#Cc1ccc(CN2CCN(CC(=O)Nc3ccccc3C(=O)NC3CC3)CC2)cc1`, `Cc1ccc2cc(C#N)c(N3CCN(C(=O)c4ccccc4)CC3)nc2c1` is higher in “hERG current change (%, negative = inhibition) at 1uM” value: -87.4% for the first, -6.89% for the second.

Compared with `Cc1ccc2nc(N3CCN(C(=O)c4cccs4)CC3)c(C#N)cc2c1`, `Cc1ccc2cc(C#N)c(N3CCN(C(=O)c4cccs4)CC3)nc2c1` is higher in “hERG current change (%, negative = inhibition) at 1uM” value: -51.3% for the first, -1% for the second.

Going from `Cc1ccc2nc(N3CCN(C)CC3)c(C#N)cc2c1` to `Cc1ccc2nc(N3CCN(C(=O)c4ccc(F)cc4)CC3)c(C#N)cc2c1`, the “hERG current change (%, negative = inhibition) at 1uM” value falls from -10% to -56.8%.

Going from `N#Cc1cccnc1N1CCN(C(=O)c2cccs2)CC1` to `c1ccc(NC2=NCCCCS2)cc1`, the “hERG current change (%, negative = inhibition) at 1uM” value falls from 7.29% to -9.85%.

Compared with `CCC(NC(=O)Cc1c(C)c2ccc(OC)c(C)c2oc1=O)C(=O)NC(Cc1ccc(Cl)cc1)C(=O)O` (stereo not drawn), `COc1ccc(-n2c(O)c(/C=C3\C=Nc4ccc(Br)cc43)c(=O)[nH]c2=O)cc1` is higher in “hERG current change (%, negative = inhibition) at 1uM” value: 0.501% for the first, 12% for the second.

Going from `CC(c1cccs1)N(Cc1ccco1)C(=S)Nc1ccccc1Cl` (stereo not drawn) to `c1ccc(SCCOCCN2CCc3ccccc3C2)cc1`, the “hERG current change (%, negative = inhibition) at 1uM” value falls from 11.9% to -62.7%.

Going from `Cc1csc(N2CCCC2c2nc3cc(C(F)(F)F)ccc3n2CCOCCO)n1` (stereo not drawn) to `OCCOCCn1c(C2CCCN2c2nc(-c3ccc(F)cc3)cs2)nc2cc(C(F)(F)F)ccc21` (stereo not drawn), the “hERG current change (%, negative = inhibition) at 1uM” value falls from -62.8% to -73.2%.

First: Cc1csc(N2CCCC2c2nc3cc(Cl)c(N4CCCCC4)cc3n2CCOCCO)n1 (stereo not drawn)
Second: OCCOCCn1c(C2CCCN2c2nc(-c3ccc(F)cc3)cs2)nc2cc(Cl)c(Cl)cc21 (stereo not drawn)
The “hERG current change (%, negative = inhibition) at 1uM” value of the first is lower: -2.57% for the first, -0.144% for the second.

Going from `COc1ccc(NC(=O)CSc2nnc(Cn3cnc([N+](=O)[O-])n3)n2C)cc1` to `Cc1ccc(SCCOCCN2CCc3ccccc3C2)cc1`, the “hERG current change (%, negative = inhibition) at 1uM” value falls from 12.5% to -6.57%.

First: Clc1ccc(SCCCN2CCCCC2)cc1.O=C(O)C(=O)O
Second: Clc1ccc(SCCOCCN2CCCCC2)cc1.O=C(O)C(=O)O
The “hERG current change (%, negative = inhibition) at 1uM” value of the first is higher: -24.5% for the first, -61.1% for the second.

Compared with `Clc1ccc(SCCOCCN2CCCCCC2)cc1.O=C(O)C(=O)O`, `Cl.Clc1ccc(SCCOCCN2CCc3ccccc3C2)cc1` is higher in “hERG current change (%, negative = inhibition) at 1uM” value: -20.6% for the first, 8.68% for the second.

— article PMC4336329 (PLoS ONE, 2015)
